The text below walks through data of PubChem BioAssay (NCATS).

Molecules are shown by their SMILES. Values joined by “and” are separate entries in the source; they are usually repeats but may differ in a detail not shown here. Identical values can stand only once. Records with an inconclusive call do not appear. Active and inactive are the calls of the source. Unless noted, the call rests on the fitted dose curve; in most records, active means well fitted curve in the direction sought with a large enough effect; inconclusive means small, poorly fitted or top-dose-only effect, or another doubt; inactive means no such curve, though single readings can be large; an effect the other way counts as inactive or inconclusive.

The nature of test [1]: Cell Viability - Hek293 (AID 427;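 active means compounds whose dose-response curve shows a full or clear partial loss of cell viability, called from curve shape rather than a numeric limit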;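 further: potency means the concentration at half of the fitted maximal effect; cells exposed to compound for 40 hours at 37 °C before reading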). Conditions: qHTS. A digest of the protocol:
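HEK293 cells in complete medium were exposed to compound for 40 hr at 37 °C, then cellular ATP was read by CellTiter-Glo luminescence. Data were normalized to DMSO (basal) and 100 uM tamoxifen (100% inhibition), and AC50 came from Hill fits.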

Test [2] is described as follows: Cell Viability - NIH 3T3 (AID 541).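 Further: plate controls were DMSO alone for no effect and tamoxifen positive control for full effect; nearly all actives have a fitted effect of over 25% in size.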 Conditions: NIH 3T3 cell viability, qHTS; activity change, negative = cytotoxicity: at 92.2 µM (top of the series). In a few lines: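 Cells seeded at 1000/well, rested 5 hr at 37 °C, then dosed and incubated 40 hr at 37 °C. CellTiter-Glo added, 20 min room temperature, luminescence read. AC50 by Hill fit.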
Test [3] can be described thus: Cellular Toxicity (caspase-3) HepG2 (AID 654).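 Further: cells exposed to compound for 16 hours before reading; 0% = DMSO alone and 100% = caspase signal from 100 µM tamoxifen.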 To be noted: HepG2 caspase-3 activation, luminescence, 0% = DMSO only, 100% = tamoxifen; series mostly up to 92.2 µM. A digest of the protocol: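 Caspase 3/7 activation in HepG2 is measured as rising luminescence after a 16 hr treatment at 37 °C. Values are scaled between DMSO basal and 100 uM tamoxifen, and AC50 is fitted with the Hill equation.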

Test [4] in a line: Cellular Toxicity (caspase-3) Hek293 (AID 664).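 Further: cells exposed to compound for 16 h at 37 °C before readout.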 To be noted: HEK293 caspase-3 activation, DMSO = 0%, 100 µM tamoxifen = 100%; series mostly up to 92.2 µM. A digest of the protocol:
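qHTS, HEK293 (human embryonic kidney), 16 h cpd exposure in complete medium. Caspase-3/7 activation = luminescence increase; normalized to DMSO/100 uM tamoxifen; Hill-fit AC50.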

Test [5] is described as follows: Cellular Toxicity (caspase-3) NIH 3T3 (AID 666).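 Further: caspase signal read after 16 h compound exposure.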 To be noted: NIH 3T3 caspase-3 activation, apoptosis/toxicity, 0% DMSO, 100% is 100 µM tamoxifen; series mostly up to 92.2 µM. A digest of the protocol: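 Cells were plated at 1000 per well and incubated 5 hr at 37°C, then compound was added for 16 hr. Caspase-Glo 3/7 reagent followed for 20 min at room temperature before luminescence was read.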

Test [6] is described as follows: MultiTox-Fluor Cytotoxicity Assay - LYMP1-003 - Live Cells (AID 962).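 Further: 0% = DMSO only and full loss = 92 µM tetraoctylammonium bromide; cytotoxic hits lower the live-cell protease signal.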 Conditions: LYMP1-003 lymphoblastoid cells, MultiTox-Fluor live-cell protease fluorescence; series mostly up to 92.2 µM. In a few lines: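 Acute cytotoxicity is scored as a drop in live-cell protease activity in human lymphoblastoid LYMP1-003 cells after 16 hr compound exposure at 37 C. AC50 values come from Hill-equation modelling of concentration-response data.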

Test [7] is described as follows: Cell Viability - LYMP2-005 (AID 967).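 Further: plate controls were DMSO only for no effect and 92 µM tetraoctylammonium bromide control for full effect.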 To be noted: LYMP2-005 lymphoblastoid cell viability; series mostly up to 92.2 µM. In a few lines: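 CellTiter-Glo luminescence (cellular ATP) read-out; LYMP2-005 lymphoblastoid cells, 2500/well, 5 h pre-incubation, then 24 h compound exposure at 37 C in complete medium. Tetraoctylammonium bromide positive control; AC50 by standard Hill fit.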

A short description of test [8]: Cell Viability - LYMP2-009 (AID 968).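 Further: 0% = DMSO alone and the full-kill end = tetraoctylammonium bromide at 92 µM; nearly all actives have a fitted effect of over 55% in size.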 To be noted: LYMP2-009 lymphoblastoid cell viability; series mostly up to 92.2 µM.
Test [9] is described as follows: Cell Viability - LYMP2-017 (AID 972).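 Further: cells exposed to compound for 24 hours at 37 °C; on the % scale 0 is the no-effect control and ±100 the full control effect; nearly all actives have a fitted effect of over 55% in size.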 To be noted: LYMP2-017 lymphoblastoid cell viability; series mostly up to 92.2 µM. A digest of the protocol: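 Cytotoxicity is scored as a concentration-dependent drop in cellular ATP in a human lymphoblastoid line after 24 hr treatment at 37 C. Values are AC50s from Hill-equation modelling.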
The nature of test [10]: Cell Viability - LYMP2-019 (AID 973).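 Further: 0% = DMSO alone and full effect = 92 µM tetraoctylammonium bromide; nearly all actives have a fitted effect of over 55% in size.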 Conditions: LYMP2-019 lymphoblastoid cell line viability; series mostly up to 92.2 µM. In a few lines:
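Cytotoxicity is scored as a concentration-dependent drop in cellular ATP after cells (2500/well) receive compound for 24 hr at 37 C. Tetraoctylammonium bromide serves as positive control.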

A short description of test [11]: Cell Viability - LYMP2-021 (AID 974).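 Further: compound exposure lasts 24 hours at 37 °C; on the % scale 0 is the no-effect control and ±100 the full control effect; nearly all actives have a fitted effect of over 55% in size.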 Conditions: LYMP2-021 lymphoblastoid cells viability; series mostly up to 92.2 µM. A digest of the protocol: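 Loss of cellular ATP, measured with a luciferase-based CellTiter-Glo readout, serves as the toxicity signal in human lymphoblastoid cells treated for 24 hours at 37 C. Potency is reported as AC50 from a standard Hill model.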

A short description of test [12]: Cell Viability - LYMP2-016 (AID 984). Conditions: LYMP2-016 lymphoblastoid cell viability, qHTS; series mostly up to 92.2 µM. In a few lines: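 Human lymphoblastoid cells (LYMP2-016), 2500/well in complete medium, preincubated 5 hr at 37 C, then compound-treated 24 hr at 37 C. Intracellular ATP read by CellTiter-Glo luminescence after 30 min at room temperature; AC50 from Hill-equation concentration-response fits.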

Test [13] can be described thus: Cell Viability - LYMP2-022 (AID 987). Conditions: LYMP2-022 lymphoblastoid cell viability; series mostly up to 92.2 µM. A digest of the protocol: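 Cells were seeded at 2500 per well, rested 5 hr at 37 C, and treated with titrated compounds for 24 hr at 37 C. Cellular ATP was then quantified by luciferase luminescence, and AC50 values were derived from Hill-modelled concentration-response curves.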

A short description of test [14]: Cell Viability - LYMP2-026 (AID 989). Further: on the % scale 0 is the no-effect control and ±100 the full control effect; nearly all actives have a fitted effect of over 50% in size. Conditions: LYMP2-026 lymphoblastoid cell viability, qHTS; series mostly up to 92.2 µM. In a few lines:
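Cells are seeded at 2500 per well and held 5 hr at 37 C. Compounds are added in concentration series for 24 hr, then CellTiter-Glo reagent is applied and luminescence read.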

A short description of test [15]: qHTS assay for small molecule agonists of retinoid X receptor alpha signaling (AID 588544). Conditions: HEK293T RXRa-UAS-bla, beta-lactamase reporter, 18 h; 530 nm emission.
A short description of test [16]: qHTS assay for small molecule antagonists of retinoid X receptor alpha signaling (AID 588546).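 Further: cells stimulated with 9-cis-retinoic acid as agonist; on the % scale 0 is the no-effect control and ±100 the full control effect.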 Conditions: HEK293T RXRa-UAS-bla, beta-lactamase ratio, antagonist mode; measured here: W530 green channel, cytotoxicity proxy. A digest of the protocol: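 Beta-lactamase reporter inhibition, read as CCF4 fluorescence ratio (ex 405, em 460/530 nm) after 2 h at RT. HEK293T UAS-bla cells, 2500/well, were stimulated with 9-cis-RA at 500 or 100 nM final alongside test compound for 18 h at 37 C.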

Test [17] concerns the target Voltage-gated inwardly rectifying potassium channel KCNH2 (Homo sapiens) (UniProt Q12809). As to the kind of experiment: qHTS Assay for Small Molecule Inhibitors of the Human hERG Channel Activity (AID 588834).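 Further: top concentration of the series differs between compounds; on the % scale 0 is the no-effect control and ±100 the full control effect; lower thallium flux fluorescence means stronger hERG block; nearly all actives have a fitted effect of over 50% in size.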 To be noted: U2OS BacMam hERG, FluxOR thallium flux fluorescence; series mostly up to 92.2 µM. A digest of the protocol:
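In hERG-transduced U2OS cells, dye-loaded for 1 hr at room temperature in dark, test compounds incubated 10 min at 37 °C before thallium stimulation. AC50 values derived by Hill modelling of concentration-response.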

A short description of test [18]: qHTS assay for small molecule disruptors of the mitochondrial membrane potential - 5 hr assay (AID 651755; calls by dose curve; further: nearly all actives have a fitted effect of over 40% in size; further: potency means the concentration at half of the fitted maximal effect). To be noted: JC-1-type ratio dye; series mostly up to 92.2 µM. In a few lines:
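Seed HepG2 overnight, add compound, incubate 5 hr at 37C and 5% CO2, stain 30 min with Mito-MPS, then measure monomer (490/535 nm) and aggregate (540/590 nm) fluorescence.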

Test [19] concerns the target Peroxisome proliferator-activated receptor alpha (Homo sapiens) (UniProt Q07869). As to the kind of experiment: qHTS assay for small molecule agonists of the peroxisome proliferator-activated receptor alpha (PPARalpha) signaling pathway (AID 651778). Further: % of control where 0% means no effect. To be noted: PathHunter PPARalpha complementation, chemiluminescence, 6 h; stronger effect = higher value. In a few lines: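 Cells plated at 2,000/well and held overnight at 37 C, 5% CO2, then compound added by pin tool for 6 hr; after PathHunter detection reagent and 60 min at room temperature, chemiluminescence from enzyme complementation was read.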

Test [20] in a line: qHTS assay for small molecule agonists of the antioxidant response element (ARE) signaling pathway measured by Nrf2-dependant transcriptional activity (AID 720636; active means well fitted curve in the direction sought with a large enough effect in the repeat runs; an effect the other way counts as inactive or inconclusive;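 further: HepG2 cells with an ARE-driven luciferase reporter; % of control where 0% means no effect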). To be noted: ARE-luc HepG2, Nrf2 luciferase reporter, 16 h; series mostly up to 92.4 µM. In a few lines:
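We exposed ARE-luc HepG2 cells, seeded in assay medium with 1% dialyzed FBS and allowed 6 hr to adhere, to test compounds overnight (16 hr, 37 C) before measuring luciferase with ONE-Glo.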

Sequence of Voltage-gated inwardly rectifying potassium channel KCNH2 (Homo sapiens) (Q12809 whole entry, looked up): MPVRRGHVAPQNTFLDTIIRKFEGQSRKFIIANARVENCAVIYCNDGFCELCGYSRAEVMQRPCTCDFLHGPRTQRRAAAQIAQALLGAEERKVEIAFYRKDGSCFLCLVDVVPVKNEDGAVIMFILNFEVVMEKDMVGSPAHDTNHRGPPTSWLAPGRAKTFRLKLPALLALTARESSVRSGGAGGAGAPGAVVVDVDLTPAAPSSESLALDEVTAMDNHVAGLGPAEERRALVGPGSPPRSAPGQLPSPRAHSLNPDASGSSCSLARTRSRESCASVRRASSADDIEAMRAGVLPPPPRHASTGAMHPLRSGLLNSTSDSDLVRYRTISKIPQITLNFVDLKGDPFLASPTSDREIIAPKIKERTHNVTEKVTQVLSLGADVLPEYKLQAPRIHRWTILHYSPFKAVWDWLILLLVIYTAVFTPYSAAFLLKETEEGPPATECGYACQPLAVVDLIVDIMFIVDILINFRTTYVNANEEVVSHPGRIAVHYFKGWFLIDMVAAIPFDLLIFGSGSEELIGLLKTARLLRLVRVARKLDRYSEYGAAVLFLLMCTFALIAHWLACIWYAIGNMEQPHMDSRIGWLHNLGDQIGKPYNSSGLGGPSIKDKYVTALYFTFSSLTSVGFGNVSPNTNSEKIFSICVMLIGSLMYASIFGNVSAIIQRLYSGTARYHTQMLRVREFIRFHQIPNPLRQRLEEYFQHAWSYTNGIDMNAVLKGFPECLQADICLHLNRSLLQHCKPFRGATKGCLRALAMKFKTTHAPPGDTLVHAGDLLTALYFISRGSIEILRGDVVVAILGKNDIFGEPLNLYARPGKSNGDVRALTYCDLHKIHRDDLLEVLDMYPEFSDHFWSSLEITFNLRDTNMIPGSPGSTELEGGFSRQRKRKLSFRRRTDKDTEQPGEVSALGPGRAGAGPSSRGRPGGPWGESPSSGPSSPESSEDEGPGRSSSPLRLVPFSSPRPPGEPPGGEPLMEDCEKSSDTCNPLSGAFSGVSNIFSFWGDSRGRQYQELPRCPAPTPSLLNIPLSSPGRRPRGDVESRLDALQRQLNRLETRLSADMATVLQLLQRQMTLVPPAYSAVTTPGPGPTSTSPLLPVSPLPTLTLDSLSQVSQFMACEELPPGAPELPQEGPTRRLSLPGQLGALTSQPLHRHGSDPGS
Sequence of Peroxisome proliferator-activated receptor alpha (Homo sapiens) (Q07869 whole entry, looked up): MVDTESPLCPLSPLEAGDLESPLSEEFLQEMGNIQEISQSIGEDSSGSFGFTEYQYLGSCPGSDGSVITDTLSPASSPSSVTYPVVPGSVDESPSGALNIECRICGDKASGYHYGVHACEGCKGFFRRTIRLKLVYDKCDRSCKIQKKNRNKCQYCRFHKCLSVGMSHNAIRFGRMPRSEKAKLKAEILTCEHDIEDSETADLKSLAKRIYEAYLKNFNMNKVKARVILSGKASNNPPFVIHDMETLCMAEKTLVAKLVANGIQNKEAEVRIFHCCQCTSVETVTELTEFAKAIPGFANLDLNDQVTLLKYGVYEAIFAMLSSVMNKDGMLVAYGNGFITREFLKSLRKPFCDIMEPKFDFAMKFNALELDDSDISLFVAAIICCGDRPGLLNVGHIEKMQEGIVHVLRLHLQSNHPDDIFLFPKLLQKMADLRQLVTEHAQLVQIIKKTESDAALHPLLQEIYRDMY

In the case of `Cc1ccc2ccccc2c1`, the Potency in [1] was > 92 µM (inactive). For the same compound, the activity change, negative = cytotoxicity in test [2] was -11.3% (inactive). Moreover, the outcome in test [3], in test [4], in test [5] and in [20] was inactive. Further, the Potency entry in [6], in test [7], in test [8], in [9], in test [10] and in [11] was “inactive” each time. Further, the Potency entry in test [12], in test [13], in test [14], in [17] and in test [18] was “inactive” each time. Also, the max response was -14.7% in test [15], -12.4% in test [16] and -0.593% (inactive) in [19].

Take `C=C(C)C(=O)OCC1CO1` (stereo unspecified): in test [1], the Potency was > 92 µM (inactive). The activity change, negative = cytotoxicity in test [2] is -17.7% (inactive). Further, the compound was classed as inactive in [3], in test [4], in test [5] and in test [20]. The Potency entry in test [6], in test [7], in test [8], in [9], in test [10] and in [11] was “inactive” throughout. Further, the Potency entry in test [12], in test [13], in [14], in test [17] and in test [18] was “inactive” each time. Also, the max response in test [15] is -10.2%; in [16], -2.75%; in test [19] it was -4.83% (inactive).

Consider `Nc1c(Cl)c(Cl)nc(C(=O)O)c1Cl`, for which the Potency in [1] was > 92 µM (inactive). Moreover, the activity change, negative = cytotoxicity in test [2] is -10.1% (inactive). The call in test [3], in [4], in test [5] and in test [20] was inactive. For the same compound, the Potency result in test [6], in test [7], in [8], in test [9], in [10] and in test [11] was “inactive” each time. Moreover, the Potency result in test [12], in test [13], in test [14], in test [17] and in test [18] was “inactive” each time. Besides, the max response in test [15] is 27.1%; in [16] it was 15% and 5.55% and 11.1%; in [19], 0.0872% (inactive) and -2.27% (inactive) and -1.09% (inactive).

With `CCCCCCCC(=O)Cl`, the Potency in [1] is > 92 µM (inactive). The activity change, negative = cytotoxicity in test [2] is 5.37% (inactive). Moreover, the compound was classed as inactive in [3], in test [4], in test [5] and in test [20]. The Potency result in [6], in [7], in test [8], in test [9], in test [10] and in test [11] was “inactive” throughout. Further, the Potency entry in test [12], in test [13], in test [14], in [17] and in test [18] was “inactive” throughout. In addition, the max response in [15] is 12.8%; in test [16] it was -7.27%; in [19] it was 1.85% (inactive).

`CC(C)(c1ccccc1)c1ccc(O)cc1`: the Potency in [1] was > 92 µM (inactive); in test [18], 33.5 µM (active). Besides, the activity change, negative = cytotoxicity in test [2] was -17.8% (inactive). The compound was called inactive in test [5] and in test [20]. Moreover, the Potency result in test [6], in [7], in test [8], in test [9], in test [10] and in test [11] was “inactive” throughout. Besides, the Potency result in [12], in [13] and in test [14] was “inactive” each time. The max response was -10.3% and -15.2% in [15]; -11.5% in [16]; -2.53% (inactive) and 0.007% (inactive) in [19].

Consider `CN=C=S`, for which the Potency in test [1] is > 92 µM (inactive). Besides, the activity change, negative = cytotoxicity in test [2] was 7.36% (inactive). Also, the call in [3], in test [4], in test [5] and in test [20] was inactive. Further, the Potency entry in test [6], in test [8], in test [9], in [10], in test [11] and in test [12] was “inactive” throughout. The Potency entry in [13], in [14], in [17] and in test [18] was “inactive” in each case. In addition, the max response in test [15] is -13.3% and 3.16%; in test [16], -16.3% and -0.556%; in test [19], -2.7% (inactive) and -1.5% (inactive).
